PubChem BioAssay (Tox21)
Unmarked numbers belong to inactive results. Inconclusive results are not listed. A call without a number means that no potency is given here. Activity calls are given as the source filed them. Unless noted, calls follow the shape of the dose curve; as a rule, active = well fitted curve in the direction sought with a large enough effect in the repeat runs; inconclusive = weak or mixed curves; inactive = no such curve, though single readings can be large; an effect the other way counts as inactive or inconclusive.

What was measured:
[1] = biological target: Thyrotropin receptor (Homo sapiens) (UniProt P16473); test: qHTS assay to identify small molecule antagonists of the thyroid stimulating hormone receptor (TSHR) signaling pathway (AID 1259385; calls by dose curve; also: nearly all actives have a fitted effect of over 20% in size)
Thyrotropin receptor (Homo sapiens), sequence (P16473 whole entry, looked up): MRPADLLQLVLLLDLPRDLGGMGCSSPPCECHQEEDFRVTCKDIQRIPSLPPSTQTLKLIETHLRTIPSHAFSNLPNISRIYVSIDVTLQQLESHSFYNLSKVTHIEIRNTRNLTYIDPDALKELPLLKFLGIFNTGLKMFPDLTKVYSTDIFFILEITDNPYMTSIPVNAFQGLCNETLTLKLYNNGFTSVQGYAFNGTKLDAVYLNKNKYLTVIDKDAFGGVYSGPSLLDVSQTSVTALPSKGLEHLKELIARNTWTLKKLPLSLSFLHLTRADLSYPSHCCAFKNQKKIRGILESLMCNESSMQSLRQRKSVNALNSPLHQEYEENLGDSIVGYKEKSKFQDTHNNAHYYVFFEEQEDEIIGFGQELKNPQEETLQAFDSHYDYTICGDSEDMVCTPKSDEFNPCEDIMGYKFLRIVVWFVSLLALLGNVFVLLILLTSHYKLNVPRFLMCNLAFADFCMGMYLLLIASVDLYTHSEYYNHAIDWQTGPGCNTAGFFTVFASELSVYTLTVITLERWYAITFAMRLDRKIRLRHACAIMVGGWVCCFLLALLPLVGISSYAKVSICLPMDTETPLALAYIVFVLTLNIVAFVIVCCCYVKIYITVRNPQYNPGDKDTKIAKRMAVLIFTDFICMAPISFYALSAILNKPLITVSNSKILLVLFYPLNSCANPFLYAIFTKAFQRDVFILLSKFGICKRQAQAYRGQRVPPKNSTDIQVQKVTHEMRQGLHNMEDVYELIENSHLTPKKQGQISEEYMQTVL
Summary of the method: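 TSHR-HEK293 cells (800/well) plated 18 h, then compounds with Ro20-1724 and TSH at 1.5 ng/mL final, 30 min at room temperature. cAMP quantified by HTRF (cAMP-d2/anti-cAMP-cryptate, 1 h); 15 concentrations in triplicate.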

[2] = qHTS assay to identify small molecule agonists of the estrogen receptor alpha (ER-alpha) signaling pathway in the presence of an antagonist - cell viability counter screen (AID 1259386);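 also: series mostly up to about 92 µM; cells exposed to compounds for 22 h at 37 °C before the viability read; nearly all actives have a fitted effect of over 30% in size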
Summary of the method: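 VM7Luc4E2 cells (endogenous full-length ER-alpha, 4×ERE-luciferase) were held 5 days in phenol red-free medium with 10% charcoal-stripped FBS, plated, then given 10.0nM ICI-182,780 and compounds at 15 concentrations for 22hr at 37C; viability read by CellTiter-Fluor fluorescence.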

[3] = biological target: Progesterone receptor (Homo sapiens) (UniProt P06401); test: qHTS assay to identify small molecule agonists of the progesterone receptor (PR) signaling pathway (AID 1346784; calls by dose curve; also: nearly all actives have a fitted effect of over 30% in size)
Progesterone receptor (Homo sapiens), sequence (P06401 whole entry, looked up): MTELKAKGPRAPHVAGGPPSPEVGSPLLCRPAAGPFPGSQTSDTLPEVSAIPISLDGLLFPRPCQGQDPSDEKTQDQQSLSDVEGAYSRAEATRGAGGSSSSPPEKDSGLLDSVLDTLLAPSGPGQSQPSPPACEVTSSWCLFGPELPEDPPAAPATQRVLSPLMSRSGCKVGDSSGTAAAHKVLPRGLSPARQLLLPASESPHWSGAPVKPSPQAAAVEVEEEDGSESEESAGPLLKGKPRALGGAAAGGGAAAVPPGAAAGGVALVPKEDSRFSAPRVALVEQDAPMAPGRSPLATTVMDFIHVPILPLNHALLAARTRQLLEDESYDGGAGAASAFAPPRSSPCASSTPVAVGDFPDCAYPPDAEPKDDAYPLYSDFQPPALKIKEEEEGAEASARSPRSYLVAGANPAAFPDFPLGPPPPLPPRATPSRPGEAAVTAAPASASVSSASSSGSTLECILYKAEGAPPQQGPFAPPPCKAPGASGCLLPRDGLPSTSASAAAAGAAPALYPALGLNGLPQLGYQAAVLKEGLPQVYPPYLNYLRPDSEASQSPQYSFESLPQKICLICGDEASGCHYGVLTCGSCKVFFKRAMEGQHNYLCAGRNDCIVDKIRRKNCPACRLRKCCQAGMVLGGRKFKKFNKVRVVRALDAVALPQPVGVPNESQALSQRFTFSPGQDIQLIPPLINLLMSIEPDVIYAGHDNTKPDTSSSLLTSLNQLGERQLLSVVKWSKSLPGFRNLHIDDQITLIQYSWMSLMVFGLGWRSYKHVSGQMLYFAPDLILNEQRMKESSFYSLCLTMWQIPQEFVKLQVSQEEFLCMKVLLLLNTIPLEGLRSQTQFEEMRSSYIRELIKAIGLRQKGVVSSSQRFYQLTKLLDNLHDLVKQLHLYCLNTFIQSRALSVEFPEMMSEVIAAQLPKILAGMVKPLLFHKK
Summary of the method: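 Seed PR-UAS-bla HEK 293T cells (2% charcoal-stripped FBS), incubate 6 hr at 37C; add compounds in DMSO, 16 hr at 37C; add LiveBLAzer B/G substrate, 2 hr RT; read fluorescence intensity.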

[4] = biological target: Progesterone receptor (Homo sapiens) (UniProt P06401); test: qHTS assay to identify small molecule antagonists of the progesterone receptor (PR) signaling pathway (AID 1346795; active = well fitted inhibition curve with a large enough effect in the signal ratio in the repeat runs, not every such curve was filed as active; the % refers to the signal ratio)
Summary of the method: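 Screening used a GripTite HEK293T line with PR-responsive UAS-beta-lactamase. Cells were challenged with compound in the presence of 1 nM R5020 final for 16 hr at 37C; B/G FRET substrate, 2 hr room temperature, fluorescence.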

[5] = qHTS assay to identify small molecule antagonists of the progesterone receptor (PR) signaling pathway - cell viability counter screen (AID 1346798); also: nearly all actives have a fitted effect of over 50% in size; also: potency is read from the fitted curve at half-maximal effect
Summary of the method: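 Measures cytotoxicity in parallel with the PR antagonist reporter read: HEK293T PR-UAS-bla cells get compound and R5020 for 16 hr, and remaining viable cells are quantified by CellTiter-Glo luminescence.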

[6] = qHTS assay to identify small molecule agonists of the progesterone receptor (PR) signaling pathway - cell viability counter screen (AID 1346799; calls by dose curve; also: nearly all actives have a fitted effect of over 45% in size)
Summary of the method: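 Using the same plates as the PR reporter screen, HEK293T PR-UAS-bla cells received compounds for 16 hr at 37C and were then lysed with CellTiter-Glo; luminescence was read 30 min later at room temperature.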

[7] = qHTS assay to identify small molecule antagonists of the TGF-beta/Smad signaling pathway - cell viability counter screen (AID 1346824); also: nearly all actives have a fitted effect of over 50% in size
Summary of the method: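 SBE-bla HEK 293T cells, incubated overnight, then compound plus 0.25 ng/mL TGF-beta1 (stock added) for 5 hr at 37 C. Viability was read in the same wells by CellTiter-Glo luminescence after 30 min at room temperature.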

[8] = qHTS assay to identify small molecule agonists of the TGF-beta/Smad signaling pathway - cell viability counter screen (AID 1346829); also: top concentration of the series differs between compounds; nearly all actives have a fitted effect of over 45% in size
Summary of the method: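 Tox21 qHTS format: SBE-bla HEK 293T cells treated with DMSO-dissolved compounds for 5 hr; CellTiter-Glo luminescence after 30 min at room temperature.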

[9] = biological target: Thyrotropin-releasing hormone receptor (Homo sapiens) (UniProt P34981); test: qHTS assay to identify small molecule antagonists of the thyrotropin-releasing hormone receptor (TRHR) signaling pathway (AID 1346877; active = well fitted inhibition curve with a large enough effect in the repeat runs, not every such curve was filed as active; also: series mostly up to about 51 µM)
Thyrotropin-releasing hormone receptor (Homo sapiens), sequence (P34981 whole entry, looked up): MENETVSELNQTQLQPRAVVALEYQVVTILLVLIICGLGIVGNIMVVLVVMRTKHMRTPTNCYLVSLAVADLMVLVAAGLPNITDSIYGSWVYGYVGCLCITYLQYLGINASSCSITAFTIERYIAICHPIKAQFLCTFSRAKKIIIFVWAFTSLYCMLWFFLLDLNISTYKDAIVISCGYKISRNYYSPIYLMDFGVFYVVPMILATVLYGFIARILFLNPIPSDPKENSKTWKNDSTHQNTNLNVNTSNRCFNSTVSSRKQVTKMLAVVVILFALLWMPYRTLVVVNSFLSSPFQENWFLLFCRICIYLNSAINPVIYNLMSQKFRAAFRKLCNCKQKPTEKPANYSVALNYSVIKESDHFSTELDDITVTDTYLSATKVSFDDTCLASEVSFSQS
Summary of the method: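 TRHR-expressing HEK293 cells were seeded, cultured 18 h at 37 °C, then loaded with calcium dye for 2 h. Compounds were pre-incubated 5 min at room temperature before 1 nM TRH (final) was added, and kinetic fluorescence was recorded for 3 min.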

[10] = biological target: Thyrotropin-releasing hormone receptor (Homo sapiens) (UniProt P34981); test: qHTS assay to identify small molecule agonists of the thyrotropin-releasing hormone receptor (TRHR) signaling pathway (AID 1346891; calls by dose curve; also: series mostly up to about 58 µM)
Summary of the method: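 Overnight-plated (18 h, 37 °C, 5% CO2) TRHR-Hek293 cells; 2 h calcium dye at 37 °C; compound in DMSO; 3-min kinetic fluorescence read.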

[11] = Human pregnane X receptor (PXR) small molecule agonists, qHTS cell viability counter screen (AID 1346977); also: nearly all actives have a fitted effect of over 50% in size
Summary of the method: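 After a 5hr pre-incubation, PXR-Luc HepG2 cells received compounds plus positive control in DMSO and were kept 24hr at 37C. Cell viability was quantified by fluorescence from CellTiter-Fluor added for the final hour.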

[12] = Caspase-3/7 induction in HepG2 cells by small molecules, qHTS assay (AID 1346978); also: nearly all actives have a fitted effect of over 15% in size
Summary of the method: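 Wild-type HepG2 cells, 2,000/well, settled 5 hr at 37 C and 5% CO2, then compound-treated for 17 hr; caspase-3/7 activity read by luminescent Caspase-Glo 3/7 after 30 min at room temperature.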

[13] = Caspase-3/7 induction in CHO-K1 cells by small molecules, qHTS assay (AID 1346980); also: nearly all actives have a fitted effect of over 15% in size
Summary of the method: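 Wild-type CHO-K1 cells exposed to compounds for 17hr at 37 C, 5% CO2. Caspase-3/7 activity then measured by Caspase-Glo 3/7 luminescence after 30min at room temperature.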

[14] = Caspase-3/7 induction in HepG2 cells by small molecules, qHTS cell viability counter screen (AID 1346981); also: series mostly up to about 92 µM; nearly all actives have a fitted effect of over 30% in size
Summary of the method: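 Wild-type HepG2 cells (2,000/well) were allowed to settle for 5 hr at 37 C, 5% CO2, then dosed with compounds in DMSO by pin transfer. After 16 hr at 37 C, CellTiter-Fluor was added and fluorescence read 1 hr later.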

[15] = biological target: Nuclear receptor subfamily 1 group I member 2 (Homo sapiens) (UniProt O75469); test: Human pregnane X receptor (PXR) small molecule agonists, qHTS assay (AID 1346982); also: nearly all actives have a fitted effect of over 35% in size; also: potency is read from the fitted curve at half-maximal effect
Nuclear receptor subfamily 1 group I member 2 (Homo sapiens), sequence (O75469 whole entry, looked up): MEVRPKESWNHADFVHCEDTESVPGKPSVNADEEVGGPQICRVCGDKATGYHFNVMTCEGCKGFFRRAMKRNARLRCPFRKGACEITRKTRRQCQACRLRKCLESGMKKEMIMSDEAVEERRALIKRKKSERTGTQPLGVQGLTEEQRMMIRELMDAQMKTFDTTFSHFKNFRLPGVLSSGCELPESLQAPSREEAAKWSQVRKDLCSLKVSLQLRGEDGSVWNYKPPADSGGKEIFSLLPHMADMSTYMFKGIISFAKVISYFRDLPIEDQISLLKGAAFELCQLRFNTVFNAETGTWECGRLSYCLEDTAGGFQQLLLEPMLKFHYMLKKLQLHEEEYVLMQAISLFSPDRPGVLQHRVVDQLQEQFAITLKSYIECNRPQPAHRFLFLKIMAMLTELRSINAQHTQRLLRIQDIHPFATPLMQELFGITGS
Summary of the method: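 PXR-Luc HepG2 cells (CYP3A4 promoter-driven luciferase) were seeded in medium with 5% charcoal-stripped FBS, left 5 hr at 37 C, then exposed to compounds in DMSO for 24 hr. Luminescence was read after ONE-Glo addition.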

[16] = biological target: Nuclear receptor subfamily 1 group I member 2 (Rattus norvegicus) (UniProt Q9R1A7); test: Rat pregnane X receptor (rPXR) activation by small molecules, qHTS assay (AID 1346983); settings: rPXR luciferase reporter cells, One-Glo luminescence, 24 h; hits give high values; also: nearly all actives have a fitted effect of over 20% in size
Nuclear receptor subfamily 1 group I member 2 (Rattus norvegicus), sequence (Q9R1A7 whole entry, looked up): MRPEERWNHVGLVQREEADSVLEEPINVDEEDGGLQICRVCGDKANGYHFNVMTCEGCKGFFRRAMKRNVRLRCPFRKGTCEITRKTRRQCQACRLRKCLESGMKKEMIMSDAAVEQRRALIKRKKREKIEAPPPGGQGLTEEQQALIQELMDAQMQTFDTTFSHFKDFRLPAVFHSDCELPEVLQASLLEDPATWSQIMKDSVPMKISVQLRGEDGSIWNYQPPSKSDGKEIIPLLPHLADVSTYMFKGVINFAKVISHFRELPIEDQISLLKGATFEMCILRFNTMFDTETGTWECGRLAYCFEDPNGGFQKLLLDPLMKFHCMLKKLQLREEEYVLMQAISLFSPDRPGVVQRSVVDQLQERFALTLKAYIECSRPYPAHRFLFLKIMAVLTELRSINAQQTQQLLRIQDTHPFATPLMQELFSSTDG
Summary of the method: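 Cell-based rPXR activation assay: rPXR cells, 2,000 per well, rested 5hr at 37 C, then exposed to compounds in DMSO for 24 hr at 37 C. Luciferase activity read by One-Glo luminescence after 30 min at room temperature.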

[17] = biological target: Nuclear receptor subfamily 1 group I member 2 (Homo sapiens) (UniProt O75469); test: CYP3A4 induction through human pregnane X receptor (PXR) by small molecules, qHTS assay (AID 1346984); also: nearly all actives have a fitted effect of over 40% in size
Summary of the method: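 DPX-2 cells (HepG2 co-transfected with PXR and CYP3A4 promoter-luciferase) treated with compounds 24 h at 37C; luciferin-IPA CYP3A4 substrate 3uM final added for 3 h, then One-Glo; luminescence read. qHTS format.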

[18] = biological target: Nuclear receptor subfamily 1 group I member 2 (Homo sapiens) (UniProt O75469); test: Human pregnane X receptor (PXR) activation by small molecules, qHTS assay (AID 1346985); also: nearly all actives have a fitted effect of over 40% in size
Summary of the method: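 DPX-2 cells (HepG2 co-transfected with a PXR response element and a CYP3A4-promoter luciferase construct) were seeded at 2,000 per well, rested 5 hr at 37C, then exposed to DMSO-dissolved compounds for 24 hr. Activation was read as luciferase luminescence.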

[19] = qHTS assay to identify small molecule agonists of the TGF-beta/Smad signaling pathway (AID 1346859; active = well fitted activation curve with a large enough effect in the signal ratio in the repeat runs, not every such curve was filed as active; the % refers to the signal ratio; also: series mostly up to about 77 µM)
Summary of the method: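 Beta-lactamase reporter activity downstream of Smad binding elements was measured in stably transfected HEK 293T cells; compounds were incubated for 5 hr, substrate for 2 hr at room temperature.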

[20] = Caspase-3/7 induction in CHO-K1 cells by small molecules, qHTS cell viability counter screen (AID 1346979); also: nearly all actives have a fitted effect of over 35% in size
Summary of the method: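 Multiplexed with Caspase-Glo 3/7 in CHO-K1 cells, this counter screen added CellTiter-Fluor after 16hr of compound exposure and recorded fluorescence 1hr later.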

O=C(O)COc1nn(Cc2ccccc2)c2ccccc12
Potency [1]: inactive
Potency [2]: inactive
Potency [3]: inactive
Potency [4]: inactive
Potency [5]: inactive
Potency [6]: inactive
Potency [7]: inactive
outcome [8]: inactive
outcome [9]: inactive
outcome [10]: inactive
Potency [11]: inactive
Potency [12]: inactive
outcome [13]: inactive
Potency [14]: inactive
Potency [15]: inactive
max activation [16]: -0.954%
Potency [17]: inactive
Potency [18]: inactive

CCn1nc(C(=O)O)c(=O)c2cc3c(cc21)OCO3
Potency [1]: inactive
Potency [2]: inactive
Potency [3]: inactive
Potency [4]: inactive
Potency [5]: inactive
Potency [6]: inactive
Potency [7]: inactive
outcome [8]: inactive
outcome [19]: inactive
Potency [11]: inactive
Potency [12]: inactive
Potency [20]: inactive
outcome [13]: inactive
Potency [14]: inactive

CCCCCSCCCCC
Potency [1]: inactive
Potency [2]: inactive
Potency [3]: inactive
Potency [4]: inactive
Potency [5]: inactive
Potency [6]: inactive
Potency [7]: inactive
outcome [8]: inactive
outcome [19]: inactive
Potency [11]: inactive
Potency [12]: inactive
Potency [20]: inactive
outcome [13]: inactive
Potency [14]: inactive
Potency [15]: inactive

C[N+](C)(C)CC(O)CC(=O)[O-] (centres undefined)
Potency [1]: inactive
Potency [2]: inactive
Potency [3]: inactive
Potency [4]: inactive
Potency [5]: inactive
Potency [6]: inactive
Potency [7]: inactive
outcome [8]: inactive
outcome [19]: inactive
outcome [9]: inactive
outcome [10]: inactive
Potency [11]: inactive
Potency [12]: inactive
Potency [20]: inactive
outcome [13]: inactive
Potency [14]: inactive
max activation [16]: 7.16%

CC1(C)CO[C@@H](CC(=O)O)CN1
Potency [1]: inactive
Potency [2]: inactive
Potency [3]: inactive
Potency [4]: inactive
Potency [5]: inactive
Potency [6]: inactive
Potency [7]: inactive
outcome [8]: inactive
outcome [19]: inactive
outcome [9]: inactive
outcome [10]: inactive
Potency [11]: inactive
Potency [12]: inactive
Potency [20]: inactive
Potency [14]: inactive
Potency [15]: inactive
max activation [16]: -0.675%
Potency [17]: inactive
Potency [18]: inactive

N=C(N)c1ccccc1
Potency [1]: inactive
Potency [2]: inactive
Potency [3]: inactive
Potency [4]: inactive
Potency [5]: inactive
Potency [6]: inactive
Potency [7]: inactive
outcome [8]: inactive
outcome [19]: inactive
outcome [9]: inactive
outcome [10]: inactive
Potency [11]: inactive
Potency [12]: inactive
Potency [20]: inactive
outcome [13]: inactive
Potency [14]: inactive
Potency [15]: inactive

COC(=O)CCSCCC(=O)OC
Potency [1]: inactive
Potency [2]: inactive
Potency [3]: inactive
Potency [4]: inactive
Potency [5]: inactive
Potency [6]: inactive
Potency [7]: inactive
outcome [8]: inactive
outcome [19]: inactive
outcome [9]: inactive
outcome [10]: inactive
Potency [11]: inactive
Potency [12]: inactive
Potency [20]: inactive
outcome [13]: inactive
Potency [14]: inactive
Potency [15]: inactive

Cn1cc(S(C)=O)c(=O)c2ccc(F)cc21 (centres undefined)
Potency [1]: inactive
Potency [2]: inactive
Potency [3]: inactive
Potency [4]: inactive
Potency [5]: inactive
Potency [6]: inactive
Potency [7]: inactive
outcome [8]: inactive
outcome [19]: inactive
outcome [9]: inactive
outcome [10]: inactive
Potency [11]: inactive
Potency [12]: inactive
Potency [20]: inactive
outcome [13]: inactive
Potency [14]: inactive
Potency [15]: inactive

O=C(c1ccccc1)C1CCCCC1
Potency [1]: inactive
Potency [2]: inactive
Potency [3]: inactive
Potency [4]: inactive
Potency [5]: inactive
Potency [6]: inactive
Potency [7]: inactive
outcome [8]: inactive
outcome [19]: inactive
outcome [9]: inactive
outcome [10]: inactive
Potency [11]: inactive
Potency [12]: inactive
Potency [20]: inactive
outcome [13]: inactive
Potency [14]: inactive
Potency [15]: inactive

CCn1ccnc1CC1COc2ccccc2O1 (centres undefined)
Potency [1]: inactive
Potency [2]: inactive
Potency [3]: inactive
Potency [4]: inactive
Potency [5]: inactive
Potency [6]: inactive
Potency [7]: inactive
outcome [8]: inactive
outcome [19]: inactive
outcome [9]: inactive
outcome [10]: inactive
Potency [11]: inactive
Potency [12]: inactive
Potency [20]: inactive
outcome [13]: inactive
Potency [14]: inactive
Potency [15]: 26.6 µM (active)

c1ccc(CC2=NCCN2)cc1
Potency [1]: inactive
Potency [2]: inactive
Potency [3]: inactive
Potency [4]: inactive
Potency [5]: inactive
Potency [6]: inactive
Potency [7]: inactive
outcome [8]: inactive
outcome [19]: inactive
outcome [9]: inactive
outcome [10]: inactive
Potency [11]: inactive
Potency [12]: inactive
Potency [20]: inactive
outcome [13]: inactive
Potency [14]: inactive
Potency [15]: inactive
max activation [16]: -1.57%
Potency [17]: inactive
Potency [18]: inactive

NS(=O)(=O)c1cc(C(=O)NN2C[C@H]3[C@H]4CCC(C4)[C@H]3C2)ccc1Cl
Potency [1]: inactive
Potency [2]: inactive
Potency [3]: inactive
Potency [4]: inactive
Potency [5]: inactive
Potency [6]: inactive
Potency [7]: inactive
outcome [8]: inactive
outcome [19]: inactive
outcome [9]: inactive
outcome [10]: inactive
Potency [11]: inactive
Potency [12]: inactive
outcome [13]: inactive
Potency [14]: inactive
Potency [15]: inactive

CC(C)(C)NCCNC(C)(C)C
Potency [1]: inactive
Potency [2]: inactive
Potency [3]: inactive
Potency [4]: inactive
Potency [5]: 0.864 µM (active)
Potency [6]: inactive
Potency [7]: inactive
outcome [8]: inactive
outcome [19]: inactive
Potency [11]: inactive
Potency [12]: inactive
Potency [20]: inactive
outcome [13]: inactive
Potency [14]: inactive
Potency [15]: inactive

CC/C=C\CC/C=C/C(OCC)OCC
Potency [1]: inactive
Potency [2]: inactive
Potency [3]: inactive
Potency [4]: inactive
Potency [5]: inactive
Potency [6]: inactive
Potency [7]: inactive
outcome [8]: inactive
outcome [19]: inactive
Potency [11]: inactive
Potency [12]: inactive
Potency [20]: inactive
outcome [13]: inactive
Potency [14]: inactive
Potency [15]: 24.3 µM (active)
